Screening data from PubChem BioAssay.
In the library only some 1.2% were active in any assay of this set; here they are far more common.
Avidin bead fluor = compound fluoresces at 488/530 nm on avidin beads. compound fluorescence 488/530 nm, flow cytometry; active compounds read high. fluorescence (KMESF) at 10 µM. hit rate 0.38% among 220,000; in the data active means fluorescence above about 47
RGS7-Gao reg = regulators of human RGS7-Galphao interaction; Multiplexed bead flow cytometry, RGS7-Galphao binding; actives lie on both sides; binding response (% of control), % at 10 µM; hit rate 0.35% among 220,000; AID 1439; P09471; in the data active means binding response below about 49% or above about 150%; inconclusive means no clear call, values can overlap the other calls; inactive means in between;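 further: fluorescent Galphao held in activated GDP-AlF4 state binding bead-coupled RGS7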
Target sequence (P09471 whole entry, looked up): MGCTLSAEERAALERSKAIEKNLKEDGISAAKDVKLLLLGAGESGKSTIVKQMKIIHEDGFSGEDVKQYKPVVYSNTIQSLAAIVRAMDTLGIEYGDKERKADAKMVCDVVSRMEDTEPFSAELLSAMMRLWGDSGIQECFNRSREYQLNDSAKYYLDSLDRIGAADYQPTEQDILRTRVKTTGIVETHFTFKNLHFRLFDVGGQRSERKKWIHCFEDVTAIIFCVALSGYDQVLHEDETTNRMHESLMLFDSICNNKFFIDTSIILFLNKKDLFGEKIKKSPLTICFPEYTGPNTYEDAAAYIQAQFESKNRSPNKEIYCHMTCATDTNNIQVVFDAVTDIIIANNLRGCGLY
GSH bead fluor = compound fluoresces at 488/530 nm on GSH beads; GSH beads flow cytometry, compound fluorescence 488/530 nm; active compounds read high; fluorescence (KMESF) at 10 µM; hit rate 0.25% among 190,000; AID 1776; in the data active means fluorescence above about 89;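 further: glutathione beads carrying GST-tagged Bcl family fusion proteins plus one bare bead set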
RGS16-Gao = regulators of human RGS16-Galphao interaction. O15492+P09471. bead-based flow cytometry RGS16-Galphao binding, fluorescence; actives lie on both sides. binding response (% of control), % at 10 µM. AID 1441. hit rate 0.38% among 220,000; call rule not given here;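 further: Galphao activated by GDP with aluminum fluoride before binding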
Target sequence (O15492 whole entry, looked up): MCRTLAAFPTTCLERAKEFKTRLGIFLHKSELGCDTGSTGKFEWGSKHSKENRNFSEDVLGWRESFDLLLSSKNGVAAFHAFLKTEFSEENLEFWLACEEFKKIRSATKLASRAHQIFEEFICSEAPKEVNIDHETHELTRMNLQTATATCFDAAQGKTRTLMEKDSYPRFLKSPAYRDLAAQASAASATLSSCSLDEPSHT
Target sequence (P09471 whole entry, looked up): as the sequence (P09471 whole entry, looked up) above
RGS8-Gao reg = modulates binding of RGS8 to human Galphao; P09471; multiplexed bead flow cytometry; actives lie on both sides; response (percent of control binding), % at 10 µM; hit rate 0.34% among 220,000; in the data active means response below about 60% or above about 140%; inactive means in between;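 further: Galphao activated as the GDP aluminium fluoride complex binding bead-coupled RGS8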
RGS4-Gao reg = modulates binding of RGS4 to human Galphao | hit rate 0.33% among 220,000 | P09471 | binding response (% of control), % at 10 µM | Multiplexed bead flow cytometry; actives lie on both sides; in the data active means binding response below about 49% or above about 150%; inactive means in between;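 further: fluorescent Galphao activated with aluminum fluoride binding bead-coupled RGS4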
A number is an active result; – = inactive; ? = inconclusive; · = not tested or not shown; [ ] = dose if it differs, or a comment.

SMILES | Avidin bead fluor | RGS7-Gao reg | GSH bead fluor | RGS16-Gao | RGS8-Gao reg | RGS4-Gao reg
OCC#CCSc1nnc(-c2ccncc2)o1 | – | – | 251 | – | – | –
NC(=O)c1oc2ccccc2c1NC(=O)c1ccccc1 | – | – | 259 | – | – | –
CCOC(=O)Nc1cc(C)ccc1OC | 51 | – | – | – | – | –
Cn1c(Cn2c(=O)sc3ccccc32)nnc1SCC(=O)NCc1ccco1 | – | – | – | – | – | –
O=C(Oc1cccnc1)c1cccc(Cl)c1 | – | – | 267 | – | – | –
Cc1nn(-c2ccccc2)c(N)c1Sc1ccccc1[N+](=O)[O-] | – | – | – | – | – | –
COc1ccc(Nc2nnc(SC(C(=O)Nc3cc(C)ccc3C)c3ccccc3)s2)cc1 (stereo unspecified) | – | – | – | – | – | –
Cc1ccc2ccc(S(=O)(=O)n3nc(C)cc3C)cc2c1 | 54 | – | – | – | – | –
CSCCC(NC(=O)c1cccc([N+](=O)[O-])c1)c1nc2ccccc2[nH]1 (stereo unspecified) | – | – | – | – | – | –
Cc1cc(C(F)F)nn1CC(=O)NC1C(=O)N2C(C(=O)O)=C(CSc3nnnn3C)CSC12 (stereo unspecified) | 58 | – | – | – | – | –
COc1cccc(CN(C(=O)Cn2nnc(-c3ccccc3F)n2)C(C(=O)NC(C)(C)C)c2ccncc2)c1 (stereo unspecified) | – | – | – | – | – | –
O=C(CCCC(=O)OCC(F)(F)C(F)F)Nc1ccccc1F | – | – | – | – | – | –
CCCCN1C(=O)N(C)C2C1N(C)C(=O)N2CCCC (stereo unspecified) | – | – | 130 | – | – | –
CCOC(=O)/C=C(\C)Nc1cc(C)nn1-c1ccccc1 | – | 11 | – | – | 8.3 | 23
C/C(Cc1ccccc1)=N\NC(=O)CNC(=O)c1ccc(Cl)cc1 | – | ? | · | – | – | –
CNC(=O)CC12CC3CC(CC(C3)C1)C2 | – | – | 261 | – | – | –
COC(=O)CC1C(=O)NCCN1C(=O)CSc1nnnn1-c1ccc(OC)cc1 (stereo unspecified) | – | – | – | – | – | –
CCOC(=O)C1CCCN(C(=O)COc2ccc(S(=O)(=O)N(CC)c3ccccc3)cc2)C1 (stereo unspecified) | – | – | – | – | – | –
O=C1c2ccccc2C(=O)N1c1ncn[nH]1 | – | ? | · | – | – | –
Cn1c(N)c(C(=O)Nc2c(Cl)cccc2Cl)sc1=S | – | ? | · | – | – | –
C/C(=N\NC(=O)COc1cccc(Cl)c1)c1ccc2c(c1)OCCO2 | – | – | 314 | – | – | –
O=C(CN1C(=O)NC2(CCCC2)C1=O)N1CCN(C(=O)c2ccco2)CC1 | – | – | – | – | – | –
CCn1c(COc2ccc(=O)n(-c3ccccc3)n2)nnc1SCc1cccc(OC)c1 | – | -3.1 | – | -13 | 13 | -20
CCOC(=O)c1cc(-c2ccc(F)cc2)n(CC(=O)NC(C)CC)c1C (stereo unspecified) | – | – | – | – | – | –
CCCCN1CC(O)=C(c2nc3ccccc3s2)C1=N | 110 | – | – | – | – | –
SMILES | Avidin bead fluor | RGS7-Gao reg | GSH bead fluor | RGS16-Gao | RGS8-Gao reg | RGS4-Gao reg
CC(C)Cn1c(N)c(C(=O)CSc2ncnc3sc4c(c23)CCCC4)c(=O)n(C)c1=O | – | – | 101 | – | – | –
O=C(CCCn1c(=O)c2ccccc2n(Cc2ccccc2)c1=O)NCc1ccco1 | 60 | – | – | – | – | –
CCN1CCN(C(CNS(=O)(=O)c2cccs2)c2cccnc2)CC1 (stereo unspecified) | – | ? | · | – | – | –
Cc1cc(C)n2nc(C(=O)OCCOc3cccc(Br)c3)nc2n1 | – | – | 253 | – | – | –
COc1cc(/C=C2\C(=O)N(c3ccc(NC(C)=O)cc3)N=C2c2ccccc2)ccc1O | 131 | ? | – | – | – | –
COc1ccccc1-c1cc(C(=O)NCc2ccccc2)no1 | 48 | – | – | – | – | –
CCOC(=O)c1cc(-c2ccc(C)cc2)n(CCC(=O)NC(C)CC)c1C (stereo unspecified) | 64 | – | – | – | – | –
NS(=O)(=O)c1ccc(NC(=O)N[C@@H](Cc2ccccc2)C(=O)O)cc1 | – | – | – | – | – | –
COc1ccccc1NS(=O)(=O)c1ccc(OC)c(OC)c1 | 113 | – | – | – | – | –
Cc1nnc(SCC(=O)N2CCCCC2)n1CC1CCCO1 (stereo unspecified) | – | – | 94 | – | – | –
O=C(Nc1ccc(Oc2ccccc2)cc1)C1CCCO1 (stereo unspecified) | – | – | – | – | – | –
O=C(CSc1nnnn1C1CCCC1)Nc1ccc(F)cc1 | 89 | – | – | – | – | –
CCOC(=O)/C(=C/Nc1ccc(F)c(F)c1)[N+](=O)[O-] | – | ? | · | – | – | –
COc1c2ccccc2c(OC)c2ccccc12 | – | – | – | – | – | –
COC(=O)C1=C(C)NC(=O)C1(NC(=O)CN1CCCC1=O)C(F)(F)F (stereo unspecified) | 55 | – | – | – | – | –
CSCC[C@H](NC(=O)OC(C)(C)C)C(=O)N/N=C/c1ccc2nccnc2c1 | – | ? | · | – | – | –
COc1ccc(C2C(C(N)=O)=C(C)Nc3nc(-c4ccccc4OC)nn32)cc1OC (stereo unspecified) | – | – | – | – | – | –
Cc1onc(-c2c(F)cccc2Cl)c1C(=O)OCC(=O)Nc1c(C)n(C)n(-c2ccccc2)c1=O | – | – | 279 | – | – | –
O=c1[nH]c(=S)[nH]cc1Oc1ccc(Cl)cc1Cl | – | ? | · | – | – | –
Cc1nc(N2CCN(c3ccccc3)CC2)[nH]c(=O)c1Cc1cccc2ccccc12 | 197 | – | – | – | – | –
O=C(Cn1c(-c2cscn2)nc2ccccc21)Nc1ccccc1F | 50 | – | – | – | – | –
O=C(Nc1ccc(S(=O)(=O)N2CCCC2)cc1)N1c2ccccc2Sc2ccccc21 | 77 | – | – | – | – | –
CCCSc1nc(C)c(CC(=O)OCC)c(=O)[nH]1 | – | – | – | – | – | –
Cc1cc(Br)c(OCC(=O)NN)c2c1CCC2 | – | ? | · | – | – | –
CCOC(=O)C1=C(C)NC(SC)=NC1c1ccc(OC)cc1 (stereo unspecified) | – | – | 111 | – | – | –
Cc1noc(C)c1-c1nnc(-c2ccc(OC(F)(F)F)cc2)o1 | – | ? | · | – | – | –
O=Nc1c(-c2cccc([N+](=O)[O-])c2)nc2ncccn12 | – | ? | · | – | – | –
C/C(Cc1ccccc1)=N\NC(=O)CNC(=O)c1ccccc1O | – | ? | · | – | – | –
